According to PubChem BioAssay (NCI):
Compounds without any hit were thinned out: in the full panel of roughly 83,000, 20% have a hit.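 96-well plates, one dose, 48 hours. Percent growth reported; active if below 10.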 Values without a mark were called inactive. Active and inactive are the calls of the source.

What was measured:
Assay in all cases: NCI-60 one-dose screen, 48 h (100 = growth as untreated, 0 = no growth, -100 = all killed)
Details in all cases: 10 µM unless noted
RPMI-8226 leukemia = system: RPMI-8226 leukemia
OVCAR-8 ovarian = system: OVCAR-8 ovarian
OVCAR-4 ovarian = system: OVCAR-4 ovarian
SK-OV-3 ovarian = system: SK-OV-3 ovarian
IGROV1 ovarian = system: IGROV1 ovarian
OVCAR-3 ovarian = system: OVCAR-3 ovarian
HS 578T breast = system: HS 578T breast
NCI/ADR-RES ovarian = system: NCI/ADR-RES ovarian
T-47D breast = system: T-47D breast
OVCAR-5 ovarian = system: OVCAR-5 ovarian

SMILES	growth (RPMI-8226 leukemia)	growth (OVCAR-8 ovarian)	growth (OVCAR-4 ovarian)	growth (SK-OV-3 ovarian)	growth (IGROV1 ovarian)	growth (OVCAR-3 ovarian)	growth (HS 578T breast)	growth (NCI/ADR-RES ovarian)	growth (T-47D breast)	growth (OVCAR-5 ovarian)
COc1ccc(-c2c(-c3cc(OC)c(OC)c(OC)c3)noc2N)cc1	10.9%	24.9%	38.8%	20.6%	22.4%	-29.7% (active)	30%	11.1%	61.2%	
O=C(/C=C/c1cc2ccccc2[nH]c1=O)c1ccc(Cl)cc1		23.1%	43.8%	58%	26.4%	-10.1% (active)	54%	-6.67% (active)	34%	55.9%
O=C1N(C2CCCCC2)C(=O)N1C1CCCCC1	-16.7% (active)			71.8%		59.7%	-2.96% (active)	35.5%	43.7%	28.9%
Cc1cc(C)c(OC(=O)CSc2nc3ccccc3c(=O)n2CCc2ccccc2)cc1C		95.3%	101%	95.7%	89.4%	99%	94.5%	89.3%	90.5%	110%
Clc1ccc(-c2nc(-c3cccs3)no2)c(Cl)c1	86%	97.1%		93.9%	66.8%	99.2%	96.1%	103%	51.7%	
O=C1/C(=N/O)CCc2ccccc21		95.6%	85.7%	100%	69.5%	-6.51% (active)	95%	102%	100%	108%
O=C(/C=C/c1cc2ccccc2[nH]c1=O)c1ccc(O)cc1		22.3%	62.9%	39.8%	53.8%	-18.8% (active)	-27.2% (active)	36.4%	66.1%	78.6%
Cn1c(=O)c2c(nc(Br)n2CCC(=O)Nc2ccc(F)cc2)n(C)c1=O		100%	114%	83.6%	107%	125%	102%	101%	97.3%	94.7%
O=C(Cc1ccccn1)C(F)(F)C(F)(F)C(F)(F)F	100%		109%	109%	123%	112%	102%	104%	102%	113%
ClC1=C(Cl)C(Cl)=C(Cl)C1=Cc1ccc(Cl)cc1	-43.2% (active)		75.4%	95.5%		-96.8% (active)	-12.2% (active)		25.3%	71.9%
ClC1=C(Cl)C(=C2C(Cl)=C(Cl)C(Cl)=C2Cl)C(Cl)=C1Cl		97.7%	100%	91.6%	108%	114%	94.1%	105%	79.5%	115%
O=Cc1c[nH]c2ccc(NC(=O)OCc3ccccc3)cc12		103%	104%	97.6%	32.4%	123%	252%	96.3%	84.2%	97.5%
COc1cc(/C=C2\COc3ccc(O)cc3C2=O)cc(OC)c1		40.4%	93.4%	91.7%	73.2%	37.1%	77.4%	65.8%	60.3%	73.7%
ClC1C2CC(c3ccccc32)C1Cl (centres undefined)		113%	112%	115%	118%	113%	113%	106%	103%	102%
O=C(COC(=O)[C@H](C[Se][Se]C[C@H](NC(=O)c1ccc(Br)cc1F)C(=O)OCC(=O)c1ccc(F)cc1)NC(=O)c1ccc(Br)cc1F)c1ccc(F)cc1		-100% (active)	-95.7% (active)	-81% (active)	-100% (active)	-100% (active)	-16% (active)	-82.8% (active)	-67% (active)	-68.7% (active)
COc1ccc(Cn2c(NCCCN(C)C)nc(=O)n(Cc3ccc(F)cc3)c2=O)cc1		98.9%	93.1%	86.3%	84.7%	87%	93.3%	109%	83.4%	109%
